# TIM10 inh: inhibits growth of TIM10 yeast strain | hit rate 1.4% among 330,000 | inhibition, % at 10 µM | AID 463195 | S. cerevisiae TIM10 strain growth, BacTiter-Glo luminescence, 24 h;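 active means inhibition of 40% or more at the single tested concentration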;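 further: wild-type TIM10 isogenic control strain grown at permissive 25 °C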
# tim10-1 inh: tim10-1 yeast growth inhibition; hit rate 2.2% among 330,000; AID 463190; S. cerevisiae tim10-1 ts strain growth, BacTiter-Glo, 24 h; inhibition, % at 20 µM;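 active means inhibition of at least 40%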;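 further: mutant grown at 25 °C; 0% = DMSO wells with yeast and 100% = wells holding no yeast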
# tim23-1 inh: growth inhibitors of tim23-1 mutant yeast | S. cerevisiae tim23-1 growth, BacTiter-Glo luminescence, 24 h | inhibition, % at 20 µM | hit rate 1.3% among 330,000;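 active means growth inhibition of the mutant yeast at or above 50%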;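 further: temperature-sensitive mutant grown at 25 °C; plate controls were DMSO-treated mutant yeast for no effect and medium wells lacking yeast for full effect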
# NALP1 yeast inh: NALP1 inhibition. S. cerevisiae NALP1/ASC/caspase-1 growth, X-gal OD620, 72 h. inhibition, % at 10 µM. hit rate 0.61% among 280,000. AID 2071; in the data active means inhibition mostly above about 24%, no sharp cut-off; inactive means mostly below about 32%
# NLRP3 yeast inh: blocks the NALP3 inflammasome reconstituted in yeast. hit rate 0.39% among 330,000. Yeast reconstituted NLRP3/ASC/caspase-1, beta-gal luminescence, 24 h. inhibition, % at 10 µM. AID 2825;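 active means inhibition of 50% or more; inactive means inhibition below 50%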;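 further: plate controls were induced DMSO wells for no effect and uninduced yeast grown without galactose for full effect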
# SKKanGAS inh: blocks kanamycin growth of S. pyogenes SKKanGAS strain; BacTiter-Glo, 6 h; inhibition, % at 7.5 µM; hit rate 1.3% among 300,000; AID 1662;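 active means mean replicate score, as percent of positive control median, at least 50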;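 further: strain carries kanamycin resistance gene driven by streptokinase promoter and grows in 40 µg/ml kanamycin; loss of luminescence reflects streptokinase promoter inhibition or plain growth inhibition; 0% = median of DMSO wells and 100% = positive control at its reference dose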
# * = called active by the depositor; nt = not tested or not shown. Only some compounds are listed: those with a hit (about 4.9% of all), similar ones and a draw of the others.
SMILES,TIM10 inh,tim10-1 inh,tim23-1 inh,NALP1 yeast inh,NLRP3 yeast inh,SKKanGAS inh
COc1ccc(NC(=O)c2cccc(-c3ccc(O)cc3)c2)cn1,-12,-95,-38,8,9,53*
Cc1ccc(NCc2nnc(SCC(=O)OC3CCCCC3)o2)c(C)c1,28,22,18,4,2,1
CC(C)C[C@H](NC(=O)c1nc[nH]c1C(=O)NCc1ccccc1)C(=O)OCc1ccccc1,8,15,15,-1,7,54*
CC(=O)c1ccc(Nc2cc(C)nc3ccccc23)cc1,20,-4,-4,-1,5,-4
O=C(N/N=C/c1cc(Br)cs1)c1ccc2c(c1)OCCO2,20,-41,46,0,32,34
O=C1c2cc([N+](=O)[O-])cc3cc([N+](=O)[O-])cc(c23)C(=O)N1c1ccccn1,nt,nt,nt,-17,nt,20
COc1cccc(C(=O)Nc2cccc3ccccc23)c1OC,-6,25,36,16,35,-3
Cn1ncc(S(=O)(=O)Cc2ccccc2)c(Cl)c1=O,16,3,1,108*,17,-4
O=C(O)CSc1cc(NS(=O)(=O)c2ccc(Cl)cc2)c2ccccc2c1O,nt,nt,nt,0,nt,1
Cc1ccc(NC(=O)CCNS(=O)(=O)c2ccc3[nH]c(=O)oc3c2)cc1F,-7,11,5,1,1,-7
N#Cc1ccc(OCC(=O)N2CCN(S(=O)(=O)c3cccc(Cl)c3)CC2)cc1,3,8,12,nt,10,nt
COc1ccc(-c2csc(NC(=O)CSCc3c(C)noc3C)n2)cc1OC,10,16,21,16,-9,5
Cc1[nH]n(-c2ccccc2)c(=O)c1N=Nc1ccccc1O,-26,39,34,-7,21,68*
Cc1ccc(NC(=O)CN2C(=O)S/C(=C\c3cccn3-c3cccc(C(=O)O)c3)C2=O)c(C)c1,-25,8,2,-8,10,59*
COc1ccccc1-n1c(SCC(=O)Nc2ccc(Br)cc2)nc(O)cc1=O,13,-2,28,nt,-7,64*
CCn1ccnc1CN1CCc2c([nH]c3ccccc23)C1C1CCCCC1 (stereo unspecified),13,19,4,12,4,79*
CCCn1c2ccccc2c2cnn(CC(=O)NCCCN3CCN(c4ccccc4)CC3)c(=O)c21,-54,14,-16,24,3,2
CCOC(=O)c1ccc(NC(=O)c2ccccc2)cc1,18,13,15,19,42,-1
NC(=O)COc1ccc(/C=N/NS(=O)(=O)c2ccccc2)cc1,3,2,-4,40*,2,10
CCc1ccc(NC(=S)/N=C(\N)Nc2nc(C)c3cc(CC)ccc3n2)cc1,14,28,8,0,15,43
O=C1/C(=C/c2ccc(F)cc2)SC(=S)N1Nc1ncc(C(F)(F)F)cc1Cl,-6,23,11,30,9,18
CCCCc1cc2c(c(NC(C)=O)n1)c(=O)oc1ccccc12,3,4,3,9,9,0
COC(=O)CC1COc2ccccc2N1S(=O)(=O)c1ccc(OC)cc1 (stereo unspecified),-4,9,12,-7,5,6
O=C(CNC(=O)c1cccc(F)c1)NC1CC1,-3,-8,-2,nt,18,nt
CCc1ccc(/C=C2\SC(=S)N(CCCC(=O)Nc3ccccc3C(=O)O)C2=O)cc1,13,32,40,-6,20,66*
SMILES,TIM10 inh,tim10-1 inh,tim23-1 inh,NALP1 yeast inh,NLRP3 yeast inh,SKKanGAS inh
Oc1c(CN2CCCCC2)cc(Br)c2cccnc12,24,11,21,58*,44,58*
C[C@@H]1CN(c2c(F)c(F)c3c(=O)c(C(=O)O)cn(C4CC4)c3c2F)C[C@H](C)N1,-4,10,9,10,17,65*
Cc1nc2ccccc2c(=O)n1NC(=O)c1cccc(Cl)c1,-34,11,21,23,2,5
ClCc1nnc(-c2cc3c(s2)CCCC3)o1,nt,nt,nt,8,nt,6
Nc1c(C(=O)N/N=C/c2ccc([N+](=O)[O-])cc2)cnn1-c1ccccc1,3,-18,-3,nt,16,-4
CCOC(=O)N1CCc2c(sc3c2c(=O)n(-c2ccc(CC)cc2)c(=O)n3CC(=O)NCC2CCCO2)C1 (stereo unspecified),1,1,-7,-6,9,-4
CCCCC1(C(=O)OC)NC(c2ccc(O)cc2)C2C(=O)N(c3ccccc3)C(=O)C21 (stereo unspecified),-8,-7,12,11,13,-3
CN(C)c1ncc(C2=C(Cl)C(=O)C(N3CCCC3)=C(Cl)C2=O)s1,19,18,11,nt,18,77*
CCOc1cc(C2/C(=C(\O)c3cc(C)ccc3C)C(=O)C(=O)N2CCN(C)C)ccc1O (stereo unspecified),5,19,13,40*,-4,3
O=C(N/N=C/c1cc(Br)ccc1O)c1ccncc1,7,3,43,0,19,104*
Cc1nc(NC(=O)COC(=O)c2ccc(CO)cc2)c(Cl)cc1Cl,7,-7,9,nt,9,nt
Cc1nn(C(C)C(=O)NC2C(=O)N3C(C(=O)O)=C(CSc4nnnn4C)CSC23)cc1Cl (stereo unspecified),-10,-1,0,8,7,100*
Cc1nn(Cc2ccc(Cl)c(Cl)c2)c(C)c1NC(=O)c1noc2c1CCCCC2,8,8,15,nt,-9,3
O=C(Nc1ccc(-c2cccc(F)c2)cc1)C1CCCN(Cc2ccccn2)C1 (stereo unspecified),23,38,25,18,29,52*
CC(Sc1nccn1C)C(=O)Nc1ccc(Cl)cn1 (stereo unspecified),-5,1,0,nt,-4,-8
N#CCC(=O)Nc1ccc(C(=O)OCC(=O)NC(=O)NCc2ccco2)cc1,-2,-7,-4,nt,8,nt
O=C(Nc1nc(=S)ss1)c1ccc(Cl)cc1Cl,nt,nt,nt,-1,nt,52*
Cc1ccc(NC(=O)/C=C\C(=O)NCC(=O)O)cc1C,15,23,17,57*,5,2
O=C(c1cccc(C(=O)N(c2ccccn2)C2CCCCC2)c1)N(c1ccccn1)C1CCCCC1,7,39,28,6,4,-18
O=S(=O)(NC(=NCc1ccccc1)c1ccccc1)c1ccc(Br)cc1,8,15,32,3,-2,52*
Cc1ccc(NC(=O)Cn2cnc3cc([N+](=O)[O-])ccc3c2=O)cc1,2,-23,-15,37*,31,-1
Cc1cccc(/C=N\NC(=O)c2ccc(Cl)cc2)c1O,2,-8,-3,-9,15,93*
O/C(=C\c1ccc2ccccc2n1)c1ccc(O)cc1O,30,6,2,4,26,-1

# Source: PubChem BioAssay
